Source: PubChem BioAssay

Target: Alpha-2C adrenergic receptor (Homo sapiens) (UniProt P18825)
Assay: modulators of alpha2C/GIRK thallium flux, primary screen, cell-based, HEK293 alpha2C/GIRK1/2 (AID 624);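 also: slope of fluorescence ratio to pre-addition baseline per second over 15 to 24 s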
Settings: thallium flux BTC fluorescence, at 10 µM, actives lie on both sides;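 active = fluorescence slope after compound addition differing from the mean of all screened samples at 99.7% confidence, in either direction; inactive = the rest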

Alpha-2C adrenergic receptor (Homo sapiens), sequence (P18825 whole entry, looked up): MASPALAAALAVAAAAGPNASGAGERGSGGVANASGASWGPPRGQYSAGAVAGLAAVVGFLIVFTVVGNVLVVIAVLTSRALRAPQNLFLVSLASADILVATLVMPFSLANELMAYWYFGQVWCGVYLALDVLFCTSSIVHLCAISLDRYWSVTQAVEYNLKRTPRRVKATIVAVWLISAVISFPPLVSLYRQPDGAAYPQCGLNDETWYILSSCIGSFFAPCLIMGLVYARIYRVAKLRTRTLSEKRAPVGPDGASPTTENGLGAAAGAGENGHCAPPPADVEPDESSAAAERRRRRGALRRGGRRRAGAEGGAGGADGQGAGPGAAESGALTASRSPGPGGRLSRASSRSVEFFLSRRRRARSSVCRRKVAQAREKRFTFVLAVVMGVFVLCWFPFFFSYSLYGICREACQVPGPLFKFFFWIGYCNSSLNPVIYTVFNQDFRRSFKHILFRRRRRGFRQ

slope, inactive:
C#CCOC(=O)C1C2C=CC(C2)C1C(=O)O (centres undefined) 0.00609, Cc1nc2ncnn2c(N2CCC(C(=O)NCC3CCCO3)CC2)c1Cc1ccccc1 (centres undefined) 0.00509, CCC(=O)Nc1nn(C)c2nc3c(C)cccc3cc12 0.00513, Cc1cc(NC(=O)C(C)(C)C)no1 0.005, CCN(CC(=O)Nc1ccc2c(c1)CCC2)Cc1nc2ccccc2c(=O)[nH]1 0.00524, Cc1ccc(S(=O)(=O)NCC(=O)OCC(=O)Nc2ncc(Cl)cc2Cl)cc1 0.00472, O=C(CN1C(=O)c2ccccc2C1=O)Nc1ccc(S(=O)(=O)NCC2CCCO2)cc1 (centres undefined) 0.00503, Cc1cc(C)nc(SCc2nnc(SCC(=O)Nc3ncc(C)s3)n2Cc2ccco2)n1 0.00544, COc1ccc(C(C)NC(=O)c2ccoc2C)cc1OC (centres undefined) 0.00668, Cc1nc(C)n(C(C)CC(=O)O)n1 (centres undefined) 0.00496, Cc1cccc(N(CC(=O)N2CCCC2)S(=O)(=O)c2ccccc2)c1C 0.00511, CCC1(C)Cc2c(sc3nc(SCC(=O)O)[nH]c(=O)c23)CO1 (centres undefined) 0.00549, Cc1cc(NC(=O)CSc2nc(C3CC3)nc3sc4c(c23)CCC(C)C4)no1 (centres undefined) 0.00786, CCN(CC)C(c1ccc(C)cc1)c1nnnn1C1CCCCC1 (centres undefined) 0.00367, COc1ccc(NC(=O)CSc2nc(C)cc(C(F)(F)F)n2)cc1 0.00507, CC1CN(C(=O)CSc2ncnc3sccc23)CC(C)O1 (centres undefined) 0.0052, CC1CCCC(C)N1CCNC(=O)C1CCN(S(=O)(=O)N2CCCCC2)CC1 (centres undefined) 0.00471, COc1ccc(C(=O)Nc2ccc(Cl)c(Cl)c2)c(OC)n1 0.00581, CC(C)(C)c1ccc(C(=O)N2CCC(C(=O)NCc3ccncc3)CC2)cc1 0.00471, CCc1nnc(NC(=O)CSc2nc(-c3ccc(OC)cc3)ns2)s1 0.00688, COC(=O)c1ccc(NC(=O)C2C3CCC(C3)C2C(=O)O)cc1 (centres undefined) 0.00477, c1ccc(-c2nc3cnccn3c2Nc2ccc3c(c2)OCCO3)cc1 0.00431, CCOCC(O)CS(=O)Cc1ccccc1 (centres undefined) 0.00589, Cc1ccc(OCC(O)Cn2c(NCCc3ccccc3)nc3c2c(=O)[nH]c(=O)n3C)cc1 (centres undefined) 0.00534
